{"source": "PubChem BioAssay (EPA / NIEHS)", "note": "The source made the active and inactive calls. The calls were made as follows: active = hit-call score of the fitted dose curve at least 0.9, where 1 is the maximum; inconclusive = response in the unintended direction; inactive = score below 0.9.", "data": [{"target": "Androgen Receptor/SRC-1 Co-activator, AR (gene 367) (UniProt P10275)", "sequence (P10275 whole entry, looked up)": "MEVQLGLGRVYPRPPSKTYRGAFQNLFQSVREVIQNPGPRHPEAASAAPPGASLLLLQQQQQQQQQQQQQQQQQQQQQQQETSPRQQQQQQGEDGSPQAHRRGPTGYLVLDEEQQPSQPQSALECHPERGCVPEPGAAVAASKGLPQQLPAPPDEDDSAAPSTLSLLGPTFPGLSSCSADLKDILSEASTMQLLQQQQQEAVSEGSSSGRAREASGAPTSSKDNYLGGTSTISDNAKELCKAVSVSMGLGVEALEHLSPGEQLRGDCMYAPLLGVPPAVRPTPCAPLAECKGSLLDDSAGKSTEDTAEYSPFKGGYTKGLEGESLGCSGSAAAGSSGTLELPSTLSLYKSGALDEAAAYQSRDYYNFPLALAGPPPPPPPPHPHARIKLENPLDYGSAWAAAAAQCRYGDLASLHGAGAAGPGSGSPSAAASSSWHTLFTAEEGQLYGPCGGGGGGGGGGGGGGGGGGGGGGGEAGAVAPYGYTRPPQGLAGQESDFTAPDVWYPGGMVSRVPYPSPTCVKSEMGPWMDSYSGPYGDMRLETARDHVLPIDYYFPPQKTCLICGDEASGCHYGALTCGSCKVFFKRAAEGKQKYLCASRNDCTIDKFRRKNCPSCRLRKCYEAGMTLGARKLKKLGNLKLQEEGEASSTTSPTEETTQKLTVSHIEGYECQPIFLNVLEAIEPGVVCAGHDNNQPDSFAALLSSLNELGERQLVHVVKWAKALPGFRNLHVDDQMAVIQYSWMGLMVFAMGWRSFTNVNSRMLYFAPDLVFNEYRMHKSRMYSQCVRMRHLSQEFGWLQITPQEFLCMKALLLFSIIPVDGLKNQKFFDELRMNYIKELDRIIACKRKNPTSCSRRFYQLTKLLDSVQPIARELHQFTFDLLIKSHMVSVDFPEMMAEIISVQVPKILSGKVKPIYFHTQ", "assay": "OT_AR_ARSRC1_0960: Odyssey Thera (OT) 16-hour HEK293T Protein-Complementation Assay for Androgen Receptor/SRC-1 Co-activator (AID 2283353);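 also: actives raise the signal above DMSO so potency reflects increased AR and SRC-1 complex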", "description": "OT_AR_ARSRC1_0960 is a cell-based, single-readout assay that uses HEK293T, a human kidney cell line, with measurements taken at 16 hours after chemical dosing in a 384-well plate.OT_AR_ARSRC1_0960 is one of one assay component(s) measured or calculated from the OT_AR_ARSRC1_0960 assay. It is designed to make measurements of protein fragment complementation, a form of binding reporter, as detected with fluorescence intensity signals by Protein-fragment Complementation technology.Data from the assay component OT_AR_ARSRC1_0960 was analyzed into 1 assay endpoint. This assay endpoint, OT_AR_ARSRC1_0960, was analyzed in the positive analysis fitting direction relative to DMSO as the negative control and baseline of activity. Using a type of binding reporter, measures of receptor for gain-of-signal activity can be used to understand the binding at the pathway-level as they relate to the gene AR. Furthermore, this assay endpoint can be referred to as a primary readout, because the performed assay has only produced 1 assay endpoint. To generalize the intended target to other relatable targets, this assay endpoint is annotated to the nuclear receptor intended target family, where the subfamily is steroidal.\nProtein-fragment complementation assay, or PCA, is a method for the identification and quantification of protein-protein interactions. In the PCA, the proteins of interest (\"bait\" and \"prey\") are each covalently linked to fragments of a third protein (e.g. DHFR, which acts as a \"reporter\"). Interaction between the bait and the prey proteins brings the fragments of the reporter protein in close proximity to allow them to form a functional reporter protein whose activity can be measured. The OT AR / SRC-1 assay assessed androgen receptor chemical interactions using a rapidly maturing, intensely fluorescent mutant of YFP known as Venus, rationally dissected into two separate fragments. […] Fusion constructs were transfected into HEK293T cells with a (Gly4Ser)2 linker between the AR/SRC-1 and YFP fragment genes to facilitate complementation when interacting proteins bring fragments into close proximity. The construct is stably expressed in HEK293T cells. […] Images were acquired on an Evotec Opera at 2 wavelengths (488 and 635nm), and the ratio of fluorescence in the nucleus relative to fluorescence in the cytoplasm (N/C Ratio) in the 488nm channel was calculated for a minimum of 400 cells per image. Both agonists and antagonists of the AR receptor induce nuclear translocation to varying degrees. […] The OT AR/SRC-1 assay was also run for 16 hours (see description for OT_AR_ARSRC1_0960).", "values": [{"smiles": "CCCOc1nn(C(=O)NS(=O)(=O)c2ccccc2C(=O)OC)c(=O)n1C", "outcome": "inactive"}, {"smiles": "C=C(C)[C@H]1Cc2c(ccc3c2O[C@@H]2COc4cc(OC)c(OC)cc4[C@@H]2C3=O)O1", "AC50": "0.088 µM (active)"}, {"smiles": "CCC(=O)Nc1ccc(Cl)c(Cl)c1", "outcome": "inactive"}, {"smiles": "N#CSCSC#N", "AC50": "15.5 µM (active)"}, {"smiles": "C[N+]1(C)CCCCC1", "outcome": "inactive"}, {"smiles": "CCOP(=O)(NC(C)C)Oc1ccc(SC)c(C)c1", "note": "(centres undefined)", "outcome": "inactive"}, {"smiles": "CNC(=O)ON=C(SC)C(=O)N(C)C", "outcome": "inactive"}, {"smiles": "Cc1nn(-c2cc(NS(C)(=O)=O)c(Cl)cc2Cl)c(=O)n1C(F)F", "outcome": "inactive"}, {"smiles": "CC(C)=CC1C(C(=O)OCN2C(=O)C3=C(CCCC3)C2=O)C1(C)C", "note": "(centres undefined)", "AC50": "78.6 µM (active)"}, {"smiles": "CCOC(=O)COc1cc(-c2nn(C)c(OC(F)F)c2Cl)c(F)cc1Cl", "outcome": "inactive"}, {"smiles": "Nc1c(Cl)cc([N+](=O)[O-])cc1Cl", "outcome": "inactive"}, {"smiles": "CC(COc1ccc(Oc2ccccc2)cc1)Oc1ccccn1", "note": "(centres undefined)", "outcome": "inactive"}, {"smiles": "COP(=O)(OC)OC(Br)C(Cl)(Cl)Br", "note": "(centres undefined)", "AC50": "32.5 µM (active)"}, {"smiles": "COP(=O)(OC)SCn1c(=O)oc2cc(Cl)cnc21", "AC50": "57.8 µM (active)"}, {"smiles": "O=c1ccc(=O)[nH][nH]1", "outcome": "inactive"}, {"smiles": "CCCCOC(=O)c1ccccc1C(=O)O", "outcome": "inactive"}, {"smiles": "COc1ccc(C(=CC(=O)N2CCOCC2)c2ccc(Cl)cc2)cc1OC", "outcome": "inactive"}, {"smiles": "CCCSP(=O)(OCC)SCCC", "outcome": "inactive"}, {"smiles": "CCc1cccc(CC)c1N(COC)C(=O)CCl", "AC50": "32 µM (active)"}]}]}
